Measurements reported in PubChem BioAssay.
Activity calls are given as the source filed them. Cut-off read from the data, not from the text of the source: active = fold change permeability below about 0.7 or above about 1.3; inactive = in between.

Assay: modulators of brain endothelial barrier permeability, primary screen, cell-based, FITC-avidin fluorescence, HTS (AID 1963498); note: test concentration not given here
Details: actives lie on both sides

Fold change permeability, active:
C1CCc2nnnn2CC1 1.3
CCc1cccc2c3c([nH]c12)C(CC)(CC(=O)O)OCC3 (stereo unspecified) 1.3
Oc1ccc2ccccc2c1SSc1c(O)ccc2ccccc12 1.6
Cc1c(OCC(F)(F)F)ccnc1CS(=O)c1nc2ccccc2[nH]1 (stereo unspecified) 1.6
N#CC(=C(/N)Sc1ccccc1N)/C(C#N)=C(\N)Sc1ccccc1N 1.6
CC[C@]1(O)C[C@H]2CN(CCc3c([nH]c4ccccc34)[C@@](C(=O)OC)(c3cc4c(cc3OC)N(C=O)[C@H]3[C@@](O)(C(=O)OC)[C@H](OC(C)=O)[C@]5(CC)C=CCN6CC[C@]43[C@@H]65)C2)C1 2.1

Fold change permeability, inactive:
O=C(O)C1=CC(=C(c2ccc(O)c(C(=O)O)c2)c2ccc(O)c(C(=O)O)c2)C=CC1=O 0.9
O=C(O)CCc1ccc(-c2ccc(Br)cc2)n1-c1ccccc1C(F)(F)F 1.2
COC(=O)C1=C(C)NC(C)=C([N+](=O)[O-])C1c1ccccc1C(F)(F)F (stereo unspecified) 1.1
Clc1cccc(Cl)c1CSc1nnc(-c2cnccn2)s1 1.2
COc1cc([C@@H]2c3cc4c(cc3[C@@H](O[C@@H]3O[C@@H]5CO[C@@H](C)O[C@H]5[C@H](O)[C@H]3O)[C@H]3COC(=O)[C@H]23)OCO4)cc(OC)c1O 0.9
CCCCC1C(=O)N(c2ccccc2)N(c2ccccc2)C1=O 0.9
O=C1N(c2ccccc2)c2ccccc2C1(Cc1ccncc1)Cc1ccncc1 0.9
COc1cc(-c2cc(-c3ccc(N4CCNCC4)cc3)cnc2C)cc(OC)c1OC 1.2
CNC(=O)c1cc2c(cn1)[nH]c1ccccc12 0.8
Cc1nc(C(=O)N2CCC[C@H]2Cc2nnc(-c3ccccc3)o2)c(-c2ccccc2F)s1 1
CNC(=O)Nc1cc(Oc2cncc(OC)c2)c(C2CCCOC2)cn1 (stereo unspecified) 1.1
C#CC(N)CCC(=O)O (stereo unspecified) 1.1
Nc1ncnc2c1ncn2C1CCCO1 (stereo unspecified) 1
Cn1ccc2cc(NC(=O)Nc3cccnc3)ccc21 1.2
CN1Cc2c(N)cccc2C(c2ccccc2)C1 (stereo unspecified) 1
